Reference: the supplement of paper PMC6555819

Experiments:
Test in all cases: PBM binding z-score (relative to random genomic background probes); higher = stronger binding; sequences stand for … in GC…GCGATTGACAGCGTAGAATGAAGG
[1] = test system: FXR:RXRa (NR concentration 270 nM, RXRa partner concentration 90 nM)
Method in brief: (§1)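 Scanned fluorescence from custom Agilent 4×180K protein-binding microarrays was regression-normalized. Binding z-scores use random background probes as reference. Ligand-free nuclear receptor dimers were incubated on the arrays for 1 h and detected with antibodies against each partner (one per run).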

[2] = test system: LXRa:RXRa (NR concentration 270 nM, RXRa partner concentration 90 nM)
Method in brief: as §1

[3] = test system: LXRa homodimer (NR concentration 270 nM)
Method in brief: as §1

[4] = test system: LXRb:RXRa (NR concentration 270 nM, RXRa partner concentration 90 nM)
Method in brief: as §1

[5] = test system: LXRb homodimer (NR concentration 270 nM)
Method in brief: as §1

[6] = test system: PPARa:RXRa (NR concentration 270 nM, RXRa partner concentration 90 nM)
Method in brief: as §1

[7] = test system: PPARg:RXRa (NR concentration 180 nM, RXRa partner concentration 90 nM)
Method in brief: as §1

[8] = test system: PPARg:RXRa 270nM:90nM, anti-RXR (NR concentration 270 nM, RXRa partner concentration 90 nM)
Method in brief: as §1

[9] = test system: PPARg:RXRa 30nM:10nM, anti-RXR (NR concentration 30 nM, RXRa partner concentration 10 nM)
Method in brief: as §1

[10] = test system: PPARg:RXRa 90nM:30nM, anti-RXR (NR concentration 90 nM, RXRa partner concentration 30 nM)
Method in brief: as §1

[11] = test system: PPARg:RXRa DBDmut IVT, anti-RXR (DBD mutation: RXRa K156A/R161A, NR concentration 270 nM, RXRa partner concentration 90 nM)
Method in brief: as §1

[12] = test system: PPARg:RXRa IVT, anti-PPARg (NR concentration 270 nM, RXRa partner concentration 90 nM)
Method in brief: as §1

[13] = test system: PPARg DBDmut:RXRa IVT, anti-PPARg (DBD mutation: PPARg1 K132A/R137A, NR concentration 270 nM, RXRa partner concentration 90 nM)
Method in brief: as §1

[14] = test system: PPARg DBDmut IVT, anti-PPARg (DBD mutation: PPARg1 K132A/R137A, NR concentration 270 nM)
Method in brief: as §1

[15] = test system: PPARg homodimer (NR concentration 180 nM)
Method in brief: as §1

[16] = test system: PXR:RXRa (NR concentration 270 nM, RXRa partner concentration 90 nM)
Method in brief: as §1

[17] = test system: PXR homodimer (NR concentration 270 nM)
Method in brief: as §1

[18] = test system: RARa:RXR (NR concentration 270 nM, RXRa partner concentration 90 nM)
Method in brief: as §1

[19] = test system: RARa homodimer (NR concentration 270 nM)
Method in brief: as §1

[20] = test system: RARb:RXRa (NR concentration 270 nM, RXRa partner concentration 90 nM)
Method in brief: as §1

Sequence	PBM binding z-score [1]	PBM binding z-score [2]	PBM binding z-score [3]	PBM binding z-score [4]	PBM binding z-score [5]	PBM binding z-score [6]	PBM binding z-score [7]	PBM binding z-score [8]	PBM binding z-score [9]	PBM binding z-score [10]	PBM binding z-score [11]	PBM binding z-score [12]	PBM binding z-score [13]	PBM binding z-score [14]	PBM binding z-score [15]	PBM binding z-score [16]	PBM binding z-score [17]	PBM binding z-score [18]	PBM binding z-score [19]	PBM binding z-score [20]
TCTAGTTGGTCAAAGGTCCCACACTCGAAATGCG	1.07	1.18	0.135	1.26	0.288	3.33	6.7	7.21	6.42	7.55	2.94	3.27	0.799	1.15	1.16	0.98	-0.0577	1.49	1.06	1.67
TCTTGTAGATCAATAGAGGTTAAGACAGTGCGCT	0.684	3.16	0.434	1.56	0.045	1.98	0.205	1.48	2.9	2.34	1.86	0.857	0.686	0.616	0.896	2.24	0.168	1.71	0.602	0.993
GCTAGCAGGTCATTTGGGTCACTCAATGACGGGC	5.14	3.76	2.34	3.32	0.927	4.37	3.89	4.06	1.29	2.66	3.89	4.84	0.133	-0.577	1.31	3.98	4.92	3.92	0.247	3.94
AATACAGCGTCACTAGGCCAGAGTAGGTACGAAT	-0.287	-0.499	-0.588	-0.808	-0.279	0.0154	0.87	0.513	0.103	0.0712	0.487	1.5	-0.275	0.0334	-0.38	-0.519	-0.407	-0.516	-0.0306	-0.113
TGTCAAAGTGCAAAGGTAACGTAAGTATCCACAC	1.4	1.63	-0.525	1.5	-0.151	3.32	5.23	5.16	2.4	4.4	0.00516	2.98	0.574	0.92	1.09	1.76	0.397	2.57	0.0756	2.38
CCTACTGGGCCATCAGGTCATTTATATCAACGTT	1.48	1.03	1.99	1.81	0.176	2.79	2.76	3.29	1.06	2.57	3.78	5.03	0.0191	0.266	1.09	1.59	0.478	2.06	0.492	1.75
GCTAGTTGGTCAGTAGAAGGTCACACACCGGTCG	1.88	2.35	2.32	2.24	0.231	2.69	1.13	2.23	0.306	1.54	1.12	2.07	-0.208	0.144	2.88	3.18	1.11	3.73	0.845	3.19
TTACCAAGGTGAAAGCTCGTTGATGCACGCCTTG	0.225	-0.099	-0.701	-0.367	-1.12	1.29	0.87	1.43	0.448	0.792	1.69	2.4	0.152	-0.364	-0.529	-0.393	-1	0.109	-0.866	1.3
CCGACTGGTGCATAAGGTTACCATAAGCCAGCCC	0.236	1.78	0.0222	0.722	-0.632	1.04	0.64	1.03	-0.311	0.705	-0.572	-0.302	-0.529	-1.4	0.502	0.475	-0.018	1.18	0.243	0.928
AGAATTAGGTTAAGATCAGGGAAACAGAATACAT	0.832	0.821	0.412	0.748	0.359	2.94	3.33	2.93	1.28	2.24	6.07	5.8	2.12	1.83	1.72	0.514	0.846	0.922	1.26	1.03
CAACCTAGGTCAGGGCCAGTATAGGAGGAACGTT	2.3	1.36	-0.178	0.897	-0.856	2.5	1.79	1.74	0.0391	0.938	2.7	3.26	0.0736	0.168	1.57	0.478	-0.518	1.45	0.172	3.51
ATCTCTAGGCAAAGATAGTTCAGTGAATGCAAAT	-0.415	0.271	0.124	-0.207	0.263	-0.233	0.154	-0.151	-0.0446	-0.153	0.0233	0.0871	0.389	0.566	-0.0165	-0.0478	0.35	-0.456	0.524	0.211
TTACCAAGATGAAAGGTCGTTGATGCACGCCTTG	1.32	1.82	0.225	1.6	-0.121	3.04	3.53	5.28	3.89	5.86	0.675	1.47	0.794	0.0757	1.13	2.08	0.245	2.24	0.444	1.55
ATCTCTAGGTAAAGATCAGTGAAAGATCGATAGA	0.248	0.153	0.0101	0.0437	0.463	0.624	1.04	1.14	0.487	0.992	1.79	1.45	0.659	1.08	0.78	-0.0968	0.169	0.174	0.687	0.0569
CGTCCAAGGGCAAGGTCAGTGAAAGAGACTCGAA	1.95	1.58	-0.119	1.22	-0.836	2.75	0.977	1.31	-0.324	0.436	0.735	1.62	-1.01	-1.55	0.963	1.68	-0.101	2.16	0.0198	3.94
ACTATTAGTTGACTTAGGGGAACCGATACGACGC	0.255	0.123	0.277	0.421	1.27	0.0304	0.951	0.244	0.351	0.326	1.27	0.41	1.51	1.41	0.783	0.271	0.621	0.648	1.36	0.217
TCTAGTTGGTCAAAGGTCACACAATCGAAATGCG	5.53	5.9	3.73	5.66	2.13	6.6	11.8	9.87	11.7	11.4	3.58	6.28	1.49	2.13	4.36	5.97	2.1	7.76	3.91	5.16
CCTTACGGGTCACGAGATTATAGCACGACGAGCG	6.02	4.05	0.0796	3.37	0.00532	5.42	6.21	5.93	2.99	4.95	4.81	4.72	1.92	0.779	2.33	3.46	0.13	4.62	1.2	4.26
ACTCGGAGGACAAAGTTCAGAGCTACGCCAGTGA	1.48	1.83	1.79	0.868	-0.232	2.82	4.04	5.27	3.37	5.49	0.00289	1.33	-0.512	-0.633	1.27	1.98	1.2	1.47	0.278	2.97
GGAACGAGGGCATTCGAGTTGTTAGCATGGCGAT	0.97	0.548	-0.561	-0.135	-0.712	1.18	0.562	0.571	-0.377	0.0631	3.22	1.99	-0.193	-0.86	-0.473	1.99	0.576	0.173	-0.666	1.81
TCTGCGAGGTCAGTTGGTCAGCTAACGAGCTGCC	4.64	3.16	0.00554	2.69	1.26	3.99	2.69	3.5	1.59	2.61	1.99	3.25	2.02	0.235	1	2.88	0.146	2.68	-0.6	4.51
ATCACTAGGTAACAAGTTCAGTGAAAGAGAGGAC	0.674	0.942	0.705	0.664	0.576	1.94	3.04	3.04	1.14	2.5	5	4.3	1.27	0.914	1.31	1.95	2.35	0.935	1.41	1.8
CAGCCTAGGTCAGGGCCAGGATAGGAGGAACGTT	1.84	0.87	-0.49	0.522	-1.06	2.04	0.835	1.15	-0.0382	0.556	1.16	1.82	-0.747	-1.27	0.00488	0.262	-0.967	0.879	-0.655	3.49
TCATATAGGTAAAGGAGAAAGTCGAACGATATGA	0.86	0.393	-0.261	0.259	-0.317	1.11	1.53	2.56	3.86	3.22	3.55	2.2	1.76	0.854	0.0719	0.215	-0.235	0.407	0.331	0.251
TAGCCTAGGTGATTCAGGGGCCAGTATAGAAAGC	-0.423	-0.634	-0.348	-0.094	-0.239	0.0128	0.0919	-0.199	-0.433	0.0704	0.201	0.666	-0.281	0.314	-0.16	-0.295	-0.446	0.184	-0.571	0.516
CGAACTAGGTCATCCAGGACAGTGATTACATTGA	4.19	2.8	0.631	2.2	-0.108	4.62	7.63	6.33	3.95	5.79	8.17	8.1	1.9	1.24	1.15	1.95	1.25	2.17	0.703	3.98
ATCTCTAGGTAAAAGTTGAGTGAATCCCGAGGAT	0.0929	0.162	0.126	-0.0605	0.531	2.84	4.94	6.21	5.21	6.22	2.05	2.5	1.01	1.53	0.688	0.0685	0.147	0.3	0.494	0.471
CAAACTAGGTCACATAGGTCAAAGTCCGTGCGTA	6.12	5.33	4.86	5.05	1.48	5.74	9.47	7.44	6.05	7.51	8.33	8.57	3	4.3	4.12	5.04	4	5.51	2.09	4.7
